Measurements published in the antibiotic and cytotoxicity screens of Wong et al. (2023).
Among all 39,000 compounds or so, about 1,500 (3.8%) were called active. The full list was thinned out, with actives kept by preference.

Test system: HSkMC (human skeletal muscle cells)
Experiment: cytotoxicity call (relative viability < 0.9)
Conditions: 10 µM

Structure (SMILES)	cytotoxicity call
C[C@@H]1CCCCO[C@@H](CN(C)C(=O)Nc2ccc(C(F)(F)F)cc2)[C@@H](C)CN([C@H](C)CO)C(=O)c2cc(NC(=O)c3ccccc3)ccc2O1	inactive
C[C@@H]1CN([C@H](C)CO)C(=O)c2cc(NS(=O)(=O)c3cn(C)cn3)ccc2O[C@@H]1CN(C)Cc1ccc(C(=O)Nc2ccccc2N)cc1	inactive
CO[C@@H]1CN(C)C(=O)c2ccc(NC(=O)C3CC3)cc2OC[C@H](C)N(C(=O)CN2CCOCC2)C[C@@H]1C	inactive
CN(C)CCCCCCNC(=O)[C@@H]1C[C@@H]2C(=O)NCC(=O)N2[C@@H]1c1cccc(OCCO)c1	inactive
COc1ccc(C#Cc2ccc([C@H]3[C@H]4CN(S(=O)(=O)c5cn(C)cn5)CCCCN4[C@H]3CO)cc2)cc1	inactive
CC(=O)n1cc([C@@H]2C=C(C(=O)N3CCN(Cc4ccccc4)CC3)O[C@H](OCc3ccc(CO)cc3)C2)c2ccccc21	inactive
C[C@@H]1CCCCO[C@@H](CN(C)S(=O)(=O)c2ccc(F)cc2)[C@H](C)CN([C@H](C)CO)C(=O)c2cc(NS(=O)(=O)c3ccc(Cl)cc3)ccc2O1	inactive
C=CCC[C@@H](Cc1ccc(F)cc1)C(=O)O[C@H](CNC(=O)[C@@H](CC=C)CC(=O)N(CCO)Cc1ccccc1)c1ccccc1	active
C[C@@H]1CN([C@@H](C)CO)C(=O)c2cc(NS(=O)(=O)c3ccc(Cl)cc3)ccc2O[C@@H](C)CCCCO[C@H]1CN(C)S(=O)(=O)c1ccc(F)cc1	inactive
CO[C@@H]1CN(C)C(=O)c2cc(NC(=O)NC(C)C)ccc2OC[C@H](C)N(Cc2ccc(-c3ccccn3)cc2)C[C@@H]1C	inactive
CN(C)CCOC(=O)COc1ccc(Cl)cc1.Cl	inactive
C[C@H](CO)N1C[C@H](C)[C@H](CN(C)Cc2ccccc2)Oc2c(NC(=O)Nc3ccc(C(F)(F)F)cc3)cccc2C1=O	inactive
COC[C@@H]1CN(C(=O)[C@H]2CCCN2C)N1	inactive
COCC#Cc1ccc2c(c1)O[C@@H](CN(C)C(=O)COC)[C@H](C)CN([C@@H](C)CO)S2(=O)=O	inactive
C[C@@H]1CN([C@H](C)CO)C(=O)Cc2cc(NC(=O)Nc3cccc4ccccc34)ccc2O[C@@H]1CN(C)Cc1ccncc1	inactive
O=C1O[C@@H](c2ccccc2)[C@@H](c2ccccc2)N2[C@@H](c3ccc(OCCO)cc3)[C@]3(C(=O)Nc4ccc(C#CC5=CCCCC5)cc43)[C@@H](C(=O)NC[C@H](O)c3ccccc3)[C@H]12	inactive
CCCNc1nc(Nc2ccc(C#N)cc2)ncc1C#CCCCNC(=O)[C@H](C)N(C)C(=O)/C=C/CN(C)C	active
Cc1cccc(NC(=O)Nc2ccc3c(c2)C(=O)N(C)[C@@H]2CC[C@H](CC(=O)NCc4ccccc4Cl)O[C@@H]2CO3)c1	inactive
CC(/C=C/C(=O)NO)=C\c1cccc(OC[C@@H]2[C@H]3C[C@H]4c5[nH]c6ccccc6c5CCN4C[C@@H]3CC[C@@H]2O)c1	inactive
COCC(=O)N1C[C@@H](C)[C@H](OC)CN(C)C(=O)c2ccc(NC(=O)Nc3cccc(F)c3)cc2OC[C@H]1C	inactive

Structure (SMILES)	cytotoxicity call
COc1ccc(COCC23Oc4ccccc4[C@H]([C@H]2CO)n2c(c4ccccc4c(-c4ccccc4)c2=O)N3C)cc1	inactive
COc1ccc(CN(C)C[C@H]2Oc3c(NC(=O)c4ccc(-c5nccs5)cc4)cccc3C(=O)N([C@H](C)CO)C[C@H]2C)cc1	inactive
Cc1coc(C)c1C(=O)O[C@@H]1O[C@@H](C)[C@H](O)[C@@H](O)[C@H]1O	active
C[C@H]1CCCCO[C@H](CN(C)C(=O)Nc2ccc(C(F)(F)F)cc2)[C@@H](C)CN([C@@H](C)CO)C(=O)c2cc(NC(=O)Nc3ccc(C(F)(F)F)cc3)ccc2O1	inactive
C[C@@H]1CN([C@@H](C)CO)C(=O)c2cc(NC(=O)Cn3cnnn3)ccc2O[C@@H]1CN(C)Cc1ccc(C(F)(F)F)cc1	inactive
O=C1N(Cc2ccccc2)Cc2ccccc2C[C@@]12N=C(c1ccc(OCCCO)cc1)O[C@H]2c1ccccc1	active
O=C1CN(S(=O)(=O)Cc2ccccc2)C[C@H]2[C@@H](c3ccc(C#Cc4cccc(F)c4)cc3)[C@H](CO)N12	inactive
C[C@@H]1CCCCO[C@H](CN(C)C(=O)CCC(F)(F)F)[C@@H](C)CN([C@H](C)CO)C(=O)c2cc(NC(=O)c3ccccc3)ccc2O1	inactive
C[C@H]1CN([C@@H](C)CO)S(=O)(=O)c2ccc(C#Cc3ccc(F)cc3)cc2O[C@@H]1CN(C)C(=O)c1ccccn1	inactive
COc1ccc(S(=O)(=O)Nc2ccc3c(c2)C(=O)N([C@@H](C)CO)C[C@H](C)[C@@H](CN(C)Cc2ccc(-c4ccccc4)cc2)O3)cc1	inactive
Nc1ncnc2c1ncn2[C@@H]1O[C@H](COP(=O)(O)O)[C@@H](O)[C@H]1O	inactive
Cc1[nH]c(/C=C2\C(=O)Nc3ccc(S(=O)(=O)Cc4c(Cl)cccc4Cl)cc32)c(C)c1C(=O)N1CCC[C@@H]1CN1CCCC1	active
C[C@@H]1CN([C@@H](C)CO)C(=O)Cc2cc(NS(=O)(=O)c3ccccc3)ccc2O[C@@H]1CN(C)Cc1ccc(-c2ccccc2)cc1	active
C[C@H](CO)N1C[C@H](C)[C@@H](CN(C)Cc2ccc(C(F)(F)F)cc2)Oc2ccc(NC(=O)Nc3cccc4ccccc34)cc2CC1=O	inactive
COc1ccc(CN(C)C[C@H]2OCCCC[C@H](C)Oc3ccc(NC(=O)Nc4ccc5c(c4)OCO5)cc3C(=O)N([C@@H](C)CO)C[C@H]2C)cc1	inactive
C[C@@H]1CN([C@@H](C)CO)C(=O)c2ccccc2-c2ccccc2CO[C@H]1CN(C)C(=O)N[C@H](C)c1ccccc1	inactive
CCCCCCCCNC[C@@H](O)[C@H](O)[C@@H](O)[C@@H](O)CO	inactive
CCS(=O)(=O)Nc1ccc2c(c1)C(=O)N(C)[C@H]1CC[C@@H](CC(=O)NCCCN3CCOCC3)O[C@H]1CO2	inactive
C[C@H](CO)N1C[C@H](C)[C@@H](CN(C)S(C)(=O)=O)Oc2ccc(NC(=O)Nc3ccccc3)cc2CC1=O	inactive
CC(C)NC(=O)Nc1ccc2c(c1)C(=O)N([C@H](C)CO)C[C@H](C)[C@@H](CN(C)S(=O)(=O)c1ccccc1)O2	inactive

Structure (SMILES)	cytotoxicity call
Cc1cc(O[C@@H](CCC(F)(F)F)c2ccc(C(=O)NCCC(=O)O)cc2)cc(C)c1-c1ccc(C(C)(C)C)cc1	active
C[C@@H]1CN([C@H](C)CO)C(=O)CCCn2nncc2CO[C@H]1CN(C)C(=O)Nc1cccc(C(F)(F)F)c1	inactive
Cl.Nc1c2c(nc3ccccc13)CCCC2	inactive
Nc1ccc(S(N)(=O)=O)cc1	inactive
COc1ccc(NC(=O)N(C)C[C@H]2Oc3c(NC(=O)c4cnccn4)cccc3C(=O)N([C@@H](C)CO)C[C@H]2C)cc1	inactive
COCC(=O)Nc1ccc2c(c1)C(=O)N(C)C[C@@H](OC)[C@@H](C)CN(Cc1ccccc1OC)[C@@H](C)CO2	inactive
CNC(=O)c1ccc(Nc2ncc(C(F)(F)F)c(NCc3nccnc3N(C)S(C)(=O)=O)n2)cc1	active
COc1ccc(NC(=O)N(C)C[C@H]2Oc3c(NC(=O)Nc4ccc(C(F)(F)F)cc4)cccc3C(=O)N([C@@H](C)CO)C[C@H]2C)cc1	inactive
Cc1sc(Nc2ccccc2)nc1-c1ccc(Cl)cc1	inactive
COc1ccc(CN(C)C[C@@H]2Oc3ccc(NC(=O)Nc4ccc(C(F)(F)F)cc4)cc3CC(=O)N([C@@H](C)CO)C[C@@H]2C)cc1	inactive
C[C@@H]1CN([C@@H](C)CO)C(=O)c2c(c3ccccc3n2C)-c2ccccc2CO[C@@H]1CN(C)C(=O)c1cc(Cl)cc(Cl)c1	inactive
CON=C(C(=O)NC1C(=O)N2C(C(=O)OCOC(=O)C(C)(C)C)=C(C=Cc3scnc3C)CSC12)c1csc(N)n1 (centres undefined)	inactive
C[C@H]1CN([C@@H](C)CO)C(=O)Cc2cc(NS(=O)(=O)c3ccc(Cl)cc3)ccc2O[C@@H]1CN(C)Cc1ccc(Oc2ccccc2)cc1	active
C[C@H](CO)N1C[C@H](C)[C@H](CN(C)C(=O)Nc2ccccc2)OCc2ccccc2-c2c(n(C)c3ccccc23)C1=O	inactive
C[C@H](CO)N1C[C@H](C)[C@H](CN(C)Cc2cccc(C(F)(F)F)c2)OCc2ccccc2-c2c(n(C)c3ccccc23)C1=O	active
O=C([C@H]1[C@H](CO)[C@H]2Cn3c(cccc3=O)[C@H]2N1C(=O)C1CCCC1)N1CCOCC1	inactive
COc1ccc(S(=O)(=O)Nc2ccc3c(c2)CC(=O)N([C@H](C)CO)C[C@@H](C)[C@H](CN(C)Cc2ccc(Cl)c(Cl)c2)O3)cc1	inactive
C[C@@H]1CCCCO[C@H](CN(C)Cc2ccc(C(F)(F)F)cc2)[C@H](C)CN([C@@H](C)CO)C(=O)c2cc(NC(=O)Nc3ccc4c(c3)OCO4)ccc2O1	inactive
C[C@H](CO)N1C[C@H](C)[C@@H](CN(C)S(=O)(=O)c2ccc(-c3ccccc3)cc2)OCc2cn(nn2)CCCC1=O	inactive
